Measurements published in PubChem BioAssay (Tox21).
Calls of active or inactive are those of the source. Calls follow the shape of the dose curve; as a rule, active = well fitted curve in the direction sought with a large enough effect in the repeat runs; inconclusive = weak or mixed curves; inactive = flat fitted curve, though single readings scatter.

Test: qHTS assay to test for compound auto fluorescence at 535 nm (green) in HepG2 cells (AID 720675)
Conditions: green autofluorescence 485/535 nm, 1 h; series mostly up to 91.3 µM
Description: National Center for Advancing Translational Sciences [NCATS]
NIH Chemical Genomics Center [NCGC]
U.S. Environmental Protection Agency [EPA]
National Institutes of Environmental Health Sciences [NIEHS]
National Toxicology Program [NTP]
U.S. Food and Drug Administration [FDA]
Compound auto fluorescence often interferes with screening of the compound library against various biological targets and signaling pathways. Some of these compounds may have fluorophoric properties. Such properties may interfere with the assay outputs resulting in false positives and/or negatives. To decrease such complications and ensure the compound activities are relevant in terms of biological response, the Tox21 10K compound library was screened for auto fluorescence.
From the fluorophores used as reporter signals in our screening assays, the auto fluorescence equivalencies of compounds against three fluorophores have been evaluated: Triamterene, Fluorescein and Rose Bengal sodium for blue, green and red fluorescence, respectively. The fluorescence intensities were measured using Excitation/Emission wavelengths at 405/460nm, 485/535nm and 540/590nm for blue, green and red labels, respectively. This assay includes the green fluorescence data.
Tox21 Assay Protocol Summary:
2,000 HepG2 cells in 5 uL of culture medium (MEM containing 10% FBS) per well were dispensed into black wall/clear bottom 1536-well plates using a Multidrop Combi Dispenser (ThermoFisher Scientific, Waltham, MA). The assay plates were incubated overnight at 37 C to allow cell attachment to the well bottom, followed by the transfer of 23 nL compound or DMSO vehicle by a pintool work station (Kalypsys , San Diego, CA). After the assay plates were incubated for 1 hr at 37 C and 5% CO2, fluorescence intensities in the assay plates were measured by an Envision (PerkinElmer, Shelton, CT) plate reader using three labels for measuring blue, green and red fluorescence at […] 460, 535 and 590 nm respectively.

| SMILES | outcome |
| --- | --- |
| COc1cc2c(c(OC)c1OC)-c1ccc(OC)c(=O)cc1[C@@H](NC(C)=O)CC2 | inactive |
| CN(C)C=O | inactive |
| CC1=NN(c2ccccc2)C(=O)C1 | inactive |
| N[C@@H](Cc1c[nH]c2ccccc12)C(=O)O | inactive |
| CCN(CC)CCOC(=O)c1ccc(N)cc1 | inactive |
| C1CNCCN1 | inactive |
| CC(C)=CCC/C(C)=C/CO | inactive |
| Cc1cccc(Nc2cc(Cl)nc(SCC(=O)O)n2)c1C | inactive |
| COc1ccc(O)cc1 | inactive |
| CN(C)Cc1cc(CN(C)C)c(O)c(CN(C)C)c1 | inactive |
| CN/C(=C\[N+](=O)[O-])NCCSCc1ccc(CN(C)C)o1 | inactive |
| O=C(OCc1ccccc1)c1ccccc1 | inactive |
| COCCOCCOC | inactive |
| COCC(C)N (stereo not given) | inactive |
| CCCCC/C(C=O)=C\c1ccccc1 | inactive |
| CCCCCCCC(=O)OCC(O)CO (stereo not given) | inactive |
| O=C1OC(c2ccc(O)cc2)(c2ccc(O)cc2)c2ccccc21 | inactive |
| CCCCCCCCOc1ccc(C(=O)c2ccccc2)c(O)c1 | inactive |
| Cc1c(N(C)CS(=O)(=O)O)c(=O)n(-c2ccccc2)n1C | inactive |
| CC(C)Cc1ccc(C(C)C(=O)O)cc1 (stereo not given) | inactive |

| SMILES | outcome |
| --- | --- |
| CC(=O)/C=C/C1=C(C)CCCC1(C)C | inactive |
| C=CCOC(=O)CC(C)C | inactive |
| Nc1ccc(N=Nc2ccccc2)c(N)n1 | inactive |
| CCCCOCCOCCOC(C)=O | inactive |
| CCc1cc(C(N)=S)ccn1 | inactive |
| COc1ccccc1NC(=O)CC(C)=O | inactive |
| C[C@]12CC[C@@H]3c4ccc(O)cc4CC[C@H]3[C@@H]1CCC2=O | inactive |
| C#C[C@]1(O)CC[C@H]2[C@@H]3CCc4cc(O)ccc4[C@H]3CC[C@@]21C | inactive |
| CC(=O)CCC(C)C | inactive |
| COC1=CC(=O)C[C@@H](C)[C@]12Oc1c(Cl)c(OC)cc(OC)c1C2=O | inactive |
| C[C@]12C=CC(=O)C=C1CC[C@@H]1[C@@H]2C(=O)C[C@@]2(C)[C@H]1CC[C@]2(O)C(=O)CO | inactive |
| CC(O)COc1ccccc1 (stereo not given) | inactive |
| Cc1cnc(NC(=O)C2=C(O)c3ccccc3S(=O)(=O)N2C)s1 | inactive |
| O=C(O)CN(CC(=O)O)CC(=O)O | inactive |
| CC(=O)Oc1ccccc1C(=O)O | inactive |
| Cc1cccc(C)c1O | inactive |
| CC(C)CC(C)CC(O)CC(C)C (stereo not given) | inactive |
| CCCCNC(=O)NS(=O)(=O)c1ccc(N)cc1 | inactive |
| C#C[C@]1(O)CC[C@H]2[C@@H]3CCC4=CC(=O)CC[C@@H]4[C@H]3CC[C@@]21CC | inactive |
| Cc1cccc2ccccc12 | inactive |
